In the library only some 3% were active in any assay of this set; here they are far more common.
CHT block = human CHT choline transport inhibition. Q9GZV3. CHT-expressing cells, membrane potential dye, choline response; hits give low values. B-score at 10 µM. 310,000 tested, 0.86% active. AID 488975;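 active = B-score over 3 SD under the library average, and starting fluorescence ratio not unusually high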;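 also: choline stimulus applied at its EC90 after an EC20 pre-addition; B-score computed on integrated fluorescence ratio after choline addition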
Target sequence (Q9GZV3 whole entry, looked up): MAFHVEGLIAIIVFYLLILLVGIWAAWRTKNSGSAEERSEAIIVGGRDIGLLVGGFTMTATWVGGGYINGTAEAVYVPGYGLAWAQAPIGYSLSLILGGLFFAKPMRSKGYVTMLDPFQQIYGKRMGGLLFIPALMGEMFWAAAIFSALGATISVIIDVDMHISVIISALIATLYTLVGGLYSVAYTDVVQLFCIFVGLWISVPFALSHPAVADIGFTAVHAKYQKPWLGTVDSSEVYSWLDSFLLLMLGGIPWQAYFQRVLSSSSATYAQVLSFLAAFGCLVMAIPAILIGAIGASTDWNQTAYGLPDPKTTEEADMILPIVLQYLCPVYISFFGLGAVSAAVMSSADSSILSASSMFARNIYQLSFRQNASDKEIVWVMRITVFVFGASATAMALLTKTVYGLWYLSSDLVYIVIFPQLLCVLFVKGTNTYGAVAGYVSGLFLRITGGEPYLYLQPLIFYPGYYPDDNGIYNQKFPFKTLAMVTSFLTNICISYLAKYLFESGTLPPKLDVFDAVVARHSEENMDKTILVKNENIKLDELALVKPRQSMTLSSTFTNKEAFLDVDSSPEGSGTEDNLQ
CHT allo act = human CHT allosteric activation | Q9GZV3 | CHT-expressing cells, membrane potential dye, choline EC20; hits give high values; LV-AA mutant CHT in HEK293 cells | B-score at 10 µM | 310,000 tested, 0.49% active;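 active = initial fluorescence not abnormally high and integrated response B-score, plate-corrected, over 3 SD above library mean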
NLRP3 yeast inh = inhibitors of NALP3 inflammasome in yeast; Yeast reconstituted NLRP3/ASC/caspase-1, beta-gal luminescence, 24 h; inhibition, % at 10 µM; 330,000 tested, 0.39% active;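 active = inhibition of 50% or more; inactive = inhibition below 50%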;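 also: plate controls were induced DMSO wells for no effect and uninduced yeast grown without galactose for full effect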
NALP1 inh = inhibitors of NALP1 inflammasome in yeast. S. cerevisiae NALP1/ASC/caspase-1 growth, X-gal OD620, 72 h. inhibition, % at 10 µM. 280,000 tested, 0.61% active; in the data active = inhibition mostly above about 24%, no sharp cut-off; inactive = mostly below about 32%
A1 inh = inhibitors of the anti-apoptotic protein A1, read as caspase activation | 330,000 tested, 0.066% active | MEF A1-2A-BIM cells, Caspase-Glo 3/7 luminescence, 3 h; percent of clofoctol response, vehicle zero | caspase activation, % (no concentration beside the values);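 active = over half of replicate activation scores above 10%, or exactly half above 10 with the replicate mean above 10; inconclusive = replicate mean below 10 yet half the replicates above 10; inactive = over half of replicates below 10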
SUMO Mot1 rescue = SUMOylation pathway inhibition by Mot1-301 growth rescue; AID 2716; growth rescue, % at 18.8 µM; S. cerevisiae Mot1-301 growth rescue, ATP luminescence, 38.5C; percent above DMSO median, 100 means doubled; 320,000 tested, 1% active;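 active = every valid replicate shows activation above 250% relative to neutral control wells; inactive = the rest, any valid replicate at or below 250%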;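 also: OY570 slx delta 5 strain wells were the positive control but not used for scaling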
* = called active by the depositor; i = inactive; ? = inconclusive; · = no result given.

SMILES | CHT block | CHT allo act | NLRP3 yeast inh | NALP1 inh | A1 inh | SUMO Mot1 rescue
CCOC(=O)C1CCN(C(=O)CCC2CCCC2)CC1 | i | i | 24 | 13 | 1 | -1
c1ccc(-c2sc3ccccc3c2-c2ccc(OCCN3CCOCC3)cc2)cc1 | · | · | 23 | · | 3 | 407*
N#CC1=C(N)SC(N)=C(C#N)C1CCc1ccccc1 | -6.1* | i | 28 | -3 | 0 | 0
COc1ccccc1[C@]1(C)ON(c2ccccc2C(F)(F)F)C1=O | · | · | 16 | · | 1 | 296*
Cc1onc(-c2c(F)cccc2Cl)c1C(=O)Nc1nnc(C(F)(F)F)s1 | -8.7* | i | 8 | 3 | 0 | -15
CCCCNC(=S)NNc1c(Cl)cc(Cl)cc1Cl | i | i | 11 | 5 | 1 | ·
COc1ccc(CCn2c(N)cc(=O)[nH]c2=O)cc1OC | i | i | 13 | 12 | 0 | -15
C(=C\c1ccccn1)/c1cccnc1 | · | · | 24 | 9 | · | ·
Cc1cc(Br)c2[nH]cc(CCNC(=O)c3ccco3)c2c1 | i | i | 38 | 41* | 0 | 56
CCCCOc1ccc(C(=O)NCC(=O)N2CC(C)CC(C)C2)cc1 (centres undefined) | · | · | 19 | · | -1 | 16
Cc1cc(Br)ccc1OCCNCc1ccccc1 | i | i | 44 | 29* | -1 | -9
Cc1ccc2nc(NC(=O)CN(C)S(=O)(=O)c3ccc(Br)s3)sc2c1 | i | i | 10 | -4 | 0 | 24
Nc1c(-c2ccccc2)nc(Cl)nc1-c1ccccc1 | i | i | 10 | 34* | -1 | -11
C/C(=N\NC(=O)C1CC1)c1ccccc1O | i | i | -3 | -6 | 0 | 640*
CCCCOc1ccc(NC(=O)c2cnc(C)cn2)cc1 | i | i | 21 | 45* | 0 | 71
Cc1ccc(C2CN=NC23CCc2ccccc2C3=O)cc1 (centres undefined) | i | i | 20 | 37* | -1 | 19
CCn1cc(C(=O)NCCCOC)c(=O)c2cc(S(=O)(=O)N(C)C3CCCCC3)ccc21 | i | i | -2 | 14 | 0 | -28
CCOc1ccccc1N(CC(=O)NCCc1ccccc1)C(=O)CCC(=O)Nc1ccccn1 | i | i | 19 | 0 | 1 | 44
Clc1cccc2c1Sc1ccccc1CC2N1CCNCC1 (centres undefined) | i | i | 13 | 74* | 0 | 19
CCc1ccc2nc(N=C(N)N)nc(C)c2c1 | i | i | -9 | 12 | -1 | 0
S=C(NCCOCCOCCNC(=S)Nc1ccccc1)Nc1ccccc1 | i | i | 28 | 21 | ? | -13
O=C(Nc1ccc(O)c2c(=O)cc(-c3cccc(Cl)c3)oc12)c1cccc(Cl)c1 | i | i | 4 | 0 | 15* | -19
CCOC(=O)c1cc(-c2ccc(C)o2)nn1CCC#N | i | i | 0 | 15 | 0 | 347*
Cc1nc2c(=O)n(C)c(=O)n(C)c2nc1Cl | i | i | · | 94* | 1 | 269
Cc1ccc(NCC(O)C(O)C(O)CO)cc1C (centres undefined) | i | i | 2 | 4 | 1 | 14
SMILES | CHT block | CHT allo act | NLRP3 yeast inh | NALP1 inh | A1 inh | SUMO Mot1 rescue
CCOc1c2ccc(C(=O)NCc3ccc(C)cc3)cc2nn1CC | i | i | 13 | 10 | 0 | -16
CC1CN(C(=O)CCC(=O)N2CCCCC2)c2cc(Cl)ccc2O1 (centres undefined) | i | i | 11 | 10 | 1 | -12
COC(=O)N/N=C/c1ccc(-c2cccc(Cl)c2)o1 | i | i | 39 | 47 | -2 | 456
O=C(O)c1cnn(-c2ccccc2)c1-c1ccncc1 | i | i | 13 | 13 | 1 | 322*
COC(=O)c1ccccc1NC(=O)CSc1n[nH]c(-c2cccnc2)n1 | i | i | 11 | 33* | -1 | 6
COc1cccc(-c2csc(N3CCN(CC(=O)NNC(=O)c4ccc(Br)cc4)CC3)n2)c1 | i | i | -1 | 22 | -1 | -10
CC(C)(Oc1ccc(Cl)cc1)C(=O)NC1CC1 | i | i | -2 | · | 0 | 38
Cc1ccc(CNC(=O)Nc2ccc3c(c2)N(C)C(=O)CS3)cc1 | i | i | 27 | 31* | 0 | -7
Cc1ccc(S(=O)(=O)N2[C@@H](c3ccc(Cl)c(Cl)c3)C(C(=O)O)=C[C@H]2C(C)(C)C)cc1 | · | · | 17 | · | 0 | 312*
CCC/C(O)=C1\C(=O)CCCC1=NCCc1c(C)[nH]c2ccc(OC)cc12 | i | i | 2 | 19* | 1 | 6
Cc1ccc(CN(Cc2cc3cccc(C)c3[nH]c2=O)C(=O)N(C)C)cc1 | i | i | 8 | -2 | 0 | 317*
CC1CCN(C(=O)c2ccc(-n3cnnn3)cc2)CC1 | i | i | 16 | 12 | 0 | 8
C=CCN1C(=O)c2cccc3c(N4CCCCC4)ccc(c23)C1=O | i | i | 22 | -6 | 0 | -8
CCn1c(=O)cc(OCC(=O)NCCCN2CCC(C)CC2)c2ccccc21 | i | i | 9 | -1 | 1 | -14
Cc1ccc(NC(=O)C2C3CCC(O3)C2C(=O)O)cc1Cl (centres undefined) | i | i | 12 | 1 | 1 | 355*
CC(C)CC(=O)/C(=C\c1ccc(Cl)cc1Cl)n1cncn1 | · | · | · | 112* | · | ·
CC(C)(C)OC(=O)C[C@@H]1C/C=C\C[C@H](CC(=O)NCCO)C(=O)N[C@@H](Cc2ccccc2)COC1=O | · | · | 16 | · | 0 | -5
CC1(C)CC2(CCCN3C(=O)CSC32)CCS1 (centres undefined) | i | i | 10 | 38* | 2 | 179
COc1cccc(OC)c1OCCN1CCCC1 | i | i | 18 | 10 | 1 | 71
Cc1cc(C)c2[nH]c3nc(SCC(=O)O)nnc3c2c1 | i | i | 22 | 12 | -4 | 15
CCOc1ncccc1C(=O)OCC(=O)NCc1ccc2c(c1)OCO2 | i | i | 20 | -2 | 1 | 0
C[C@H]1CC[C@H]2C(=O)N3[C@H](c4ccccc4Br)[C@@H](C)CC[C@H]3C(=O)N2[C@@H]1c1ccccc1Br | i | 8.1* | 1 | 35 | -1 | 97

Compound activity deposited in PubChem BioAssay by several laboratories.
